Inconclusive results are not listed. The source made the active and inactive calls. How the source made its calls, unless noted: active means hit-call score of the fitted dose curve at least 0.9, where 1 is the maximum; inactive means score below 0.9.

In assay [1] the target is human Thyroid Receptor alpha (THRa1), THRA (gene 7067) (UniProt P10827). Kind of assay: ATG_THRa1_TRANS: Attagene TRANS-FACTORIAL HepG2 Assay for human Thyroid Receptor alpha (THRa1) (AID 2283014; active means hit-call score of the fitted dose curve at least 0.9, where 1 is the maximum). Put shortly: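 Transcripts from GAL4-UAS-driven reporters, measured after 24 h compound exposure by RT-PCR plus capillary electrophoresis of 6-FAM-labeled fragments, were fitted for gain of signal relative to DMSO. Cells: transiently transfected HepG2 expressing NR-Gal4 chimeras.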
Sequence of human Thyroid Receptor alpha (THRa1), THRA (gene 7067) (P10827 whole entry, looked up, the tested form may be a part): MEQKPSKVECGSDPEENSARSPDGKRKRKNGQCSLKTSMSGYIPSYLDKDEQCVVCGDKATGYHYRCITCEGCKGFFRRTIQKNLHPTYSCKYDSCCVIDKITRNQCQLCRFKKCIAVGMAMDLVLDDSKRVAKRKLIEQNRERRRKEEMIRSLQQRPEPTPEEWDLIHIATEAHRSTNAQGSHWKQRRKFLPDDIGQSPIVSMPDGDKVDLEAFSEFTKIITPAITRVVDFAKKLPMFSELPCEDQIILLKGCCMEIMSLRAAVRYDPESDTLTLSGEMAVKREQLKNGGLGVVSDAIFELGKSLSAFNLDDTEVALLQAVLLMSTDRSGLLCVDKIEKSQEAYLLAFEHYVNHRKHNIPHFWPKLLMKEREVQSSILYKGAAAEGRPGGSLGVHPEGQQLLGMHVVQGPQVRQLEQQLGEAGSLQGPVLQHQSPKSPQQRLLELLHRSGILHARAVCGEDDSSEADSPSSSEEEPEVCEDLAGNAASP

Read-out in assay [2]: E-selectin (Homo sapiens) (UniProt P16581)
Kind of assay: BSK_3C_Eselectin: BioMAP Diversity Plus: 3C Assay for Eselectin Biomarker Activity (AID 2283015).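 On outcome: cell surface E-selectin protein quantified by ELISA 24 h after dosing.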 The note with it: primary human endothelial cells (HUVEC); actives raise or lower the signal. Put shortly:
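E-selectin ELISA readout, fitted bidirectionally relative to DMSO, taken 24 h post-dosing in HUVEC cultures of the 3C system. Overt cytotoxicity tracked with sulforhodamine B staining of parallel wells.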

Read-out in assay [3]: Interleukin-1 alpha (IL1a), IL1A (gene 3552)
Briefly: BSK_BE3C_IL1a: BioMAP Diversity Plus: BE3C Assay for Interleukin-1 alpha (IL1a) Biomarker Activity (AID 2283016). The note with it: primary human bronchial epithelial cells; actives raise or lower the signal. Put shortly:
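ELISA read-out of IL-1a from human lung bronchial epithelial primary cells, 24 h post-dose. Gain or loss of signal fitted relative to DMSO negative control.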

Read-out in assay [4]: Monocyte Chemoattractant Protein-1 (MCP1), CCL2 (gene 6347)
Kind of assay: BSK_3C_MCP1: BioMAP Diversity Plus: 3C Assay for Monocyte Chemoattractant Protein-1 (MCP1) Biomarker Activity (AID 2283017). The note with it: primary human endothelial cells (HUVEC); actives raise or lower the signal. The essentials: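 MCP-1 was measured by ELISA 24 h after dosing in primary HUVEC 3C cultures and fitted in both directions relative to DMSO; cytotoxicity was checked by SRB total-protein staining in parallel wells.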

Read-out in assay [5]: Monocyte Chemoattractant Protein-1 (MCP1), CCL2 (gene 6347)
Kind of assay: BSK_4H_MCP1: BioMAP Diversity Plus: 4H Assay for Monocyte Chemoattractant Protein-1 (MCP1) Biomarker Activity (AID 2283018). Particulars: primary human endothelial cells (HUVEC); actives raise or lower the signal. Put shortly:
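HUVEC primary cells, 24 h post-dose, MCP-1 by ELISA. Gain or loss of signal fitted bidirectionally vs DMSO baseline. Cytotoxicity: SRB stain (0.1% after 10% TCA fixation), read 560 nm, parallel cultures.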

Read-out in assay [6]: Human Leukocyte Antigen - DR isotype (HLADR), HLA-DRA (gene 3122)
Kind of assay: BSK_3C_HLADR: BioMAP Diversity Plus: 3C Assay for Human Leukocyte Antigen - DR isotype (HLADR) Biomarker Activity (AID 2283019).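 On outcome: ELISA of cell-surface HLA-DR on HUVEC 24 h after dosing.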 Particulars: primary human endothelial cells (HUVEC); actives raise or lower the signal. The essentials:
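Bidirectional fitting against DMSO was applied to the HLA-DR ELISA signal from human umbilical vein endothelial cells, 24 h post-dose. Cytotoxicity came from parallel SRB total-protein staining; 3C proliferation was counted by SRB at 48 h.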

Read-out in assay [7]: Interleukin-8 (IL8), CXCL8 (gene 3576)
Briefly: BSK_3C_IL8: BioMAP Diversity Plus: 3C Assay for Interleukin-8 (IL8) Biomarker Activity (AID 2283020). The note with it: primary human endothelial cells (HUVEC); actives raise or lower the signal. The essentials:
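HUVEC, 3C stimulation; 24 h compound exposure; IL-8 read by ELISA; gain or loss of signal fitted relative to DMSO control.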

Read-out in assay [8]: Monokine induced gamma interferon (MIG), CXCL9 (gene 4283)
Kind of assay: BSK_3C_MIG: BioMAP Diversity Plus: 3C Assay for Monokine induced gamma interferon (MIG) Biomarker Activity (AID 2283021). The note with it: primary human endothelial cells (HUVEC); actives raise or lower the signal. Put shortly:
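HUVEC, 3C system; 24 h chemical exposure; MIG by ELISA; bidirectional fit vs DMSO baseline.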

For assay [9], the target named is human Vitamin D Receptor (VDR), VDR (gene 7421) (UniProt P11473). Kind of assay: ATG_VDR_TRANS: Attagene TRANS-FACTORIAL HepG2 Assay for human Vitamin D Receptor (VDR) (AID 2283022; active means hit-call score of the fitted dose curve at least 0.9, where 1 is the maximum). The essentials: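 Transactivation by an exogenous VDR-Gal4 chimera in transiently transfected HepG2 cells was measured as reporter transcript level 24 hours after chemical treatment. RT-PCR products were analysed by capillary electrophoresis and fitted in the positive direction relative to DMSO.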
Sequence of human Vitamin D Receptor (VDR), VDR (gene 7421) (P11473 whole entry, looked up, the tested form may be a part): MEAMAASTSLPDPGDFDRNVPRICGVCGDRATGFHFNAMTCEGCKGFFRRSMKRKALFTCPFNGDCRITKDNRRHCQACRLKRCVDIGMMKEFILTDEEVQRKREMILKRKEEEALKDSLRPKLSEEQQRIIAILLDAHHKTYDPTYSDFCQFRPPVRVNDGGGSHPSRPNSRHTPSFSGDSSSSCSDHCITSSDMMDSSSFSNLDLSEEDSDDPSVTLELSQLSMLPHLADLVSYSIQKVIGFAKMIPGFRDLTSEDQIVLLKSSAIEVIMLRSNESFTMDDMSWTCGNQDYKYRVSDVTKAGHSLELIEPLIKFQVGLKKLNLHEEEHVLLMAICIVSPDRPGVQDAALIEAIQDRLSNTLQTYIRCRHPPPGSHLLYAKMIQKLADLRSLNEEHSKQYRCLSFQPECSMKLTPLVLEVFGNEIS

Assay [10] is described as follows: BSK_3C_SRB: Viability Assessment in the BioMAP Diversity Plus: 3C Assay (AID 2283023).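 Further: fitted both ways against DMSO so a hit may be signal rise or drop.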 Particulars: primary human endothelial cells (HUVEC). Put shortly: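 Cytotoxicity readout in parallel HUVEC 3C cultures: after 24 h compound exposure, cells fixed with 10% TCA, stained with 0.1% SRB and read at 560 nm. Gain or loss relative to DMSO fitted.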
Read-out in assay [11]: Matrix Metallopeptidase 1 (MMP1), MMP1 (gene 4312)
Briefly: BSK_BE3C_MMP1: BioMAP Diversity Plus: BE3C Assay for Matrix Metallopeptidase 1 (MMP1) Biomarker Activity (AID 2283024). The note with it: primary human bronchial epithelial cells; actives raise or lower the signal. The essentials: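 ELISA read-out of MMP1 in human lung bronchial epithelial primary cultures, 24 h post-dose; bidirectional curve fit vs DMSO baseline, gain or loss of signal scored.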

The nature of assay [12]: BSK_3C_Vis: BioMAP Diversity Plus: 3C Assay for Morphology Visualization (AID 2283025).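 Further: fitted both ways so gain or loss versus DMSO counts.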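 On AC50: light microscopy image of cell morphology used as background control.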 The note with it: primary human endothelial cells (HUVEC). Put shortly:
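HUVEC, 3C system; light microscopy of morphology at 24 h post-dose. Bidirectional fit vs DMSO baseline. Secondary readout, background-control function.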

Read-out in assay [13]: Pselectin, SELP (gene 6403)
Briefly: BSK_4H_Pselectin: BioMAP Diversity Plus: 4H Assay for Pselectin Biomarker Activity (AID 2283026). Particulars: primary human endothelial cells (HUVEC); actives raise or lower the signal. The essentials: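 HUVEC, 24 h chemical exposure; P-selectin read by ELISA. Bidirectional curve fit vs DMSO baseline; gain or loss of signal scored.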

Assay [14] is described as follows: BSK_4H_SRB: Viability Assessment in the BioMAP Diversity Plus: 4H Assay (AID 2283027).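 Further: cells exposed to compound for 24 h before staining.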 The note with it: primary human endothelial cells (HUVEC). Put shortly: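 Cytotoxicity read-out in primary human endothelial cells: after 24 h compound exposure, cells were TCA-fixed (10%), stained with 0.1% SRB and absorbance taken at 560 nm. Values fitted in both directions relative to DMSO.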

Read-out in assay [15]: Thrombomodulin, THBD (gene 7056)
Kind of assay: BSK_3C_Thrombomodulin: BioMAP Diversity Plus: 3C Assay for Thrombomodulin Biomarker Activity (AID 2283029). Particulars: primary human endothelial cells (HUVEC); actives raise or lower the signal. Put shortly: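 HUVEC, 3C conditions; compound 24 h; thrombomodulin by ELISA; bidirectional curve fit vs DMSO baseline; parallel SRB total-protein staining for cytotoxicity.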

Read-out in assay [16]: Urokinase-type plasminogen activator receptor (uPAR), PLAUR (gene 5329)
Kind of assay: BSK_4H_uPAR: BioMAP Diversity Plus: 4H Assay for Urokinase-type plasminogen activator receptor (uPAR) Biomarker Activity (AID 2283030). Particulars: primary human endothelial cells (HUVEC); actives raise or lower the signal. The essentials:
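uPAR level read by ELISA on HUVEC cultures (BioMAP 4H) 24 h post-dosing, analyzed for gain or loss relative to DMSO. Parallel SRB staining assessed overt cytotoxicity.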

Read-out in assay [17]: Vascular endothelial growth factor receptor 2 (Homo sapiens) (UniProt P35968)
Briefly: BSK_4H_VEGFRII: BioMAP Diversity Plus: 4H Assay for Vascular endothelial growth factor receptor 2 (VEGFR2) Biomarker Activity (AID 2283031).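 On AC50: cell-surface VEGFR2 protein level quantified by ELISA.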 Particulars: primary human endothelial cells (HUVEC); actives raise or lower the signal. The essentials: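 Measured by ELISA after 24 h of compound treatment: VEGFR2 on primary human umbilical vein endothelial cells, fitted in both directions relative to DMSO. Parallel cultures received SRB staining (560 nm) for overt cytotoxicity.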

Read-out in assay [18]: Human Leukocyte Antigen - DR isotype (HLADR), HLA-DRA (gene 3122)
Kind of assay: BSK_BE3C_HLADR: BioMAP Diversity Plus: BE3C Assay for Human Leukocyte Antigen - DR isotype (HLADR) Biomarker Activity (AID 2283032). Particulars: primary human bronchial epithelial cells; actives raise or lower the signal. Put shortly:
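Primary human bronchial epithelial cells (BE3C); 24 h chemical exposure; HLA-DR by ELISA; bidirectional curve fit vs DMSO baseline.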

For assay [19], the target named is human Retinoid X Receptor beta (RXRb), RXRB (gene 6257) (UniProt P28702). Kind of assay: ATG_RXRb_TRANS: Attagene TRANS-FACTORIAL HepG2 Assay for human Retinoid X Receptor beta (RXRb) (AID 2283013; active means hit-call score of the fitted dose curve at least 0.9, where 1 is the maximum). Put shortly: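 Read-out: reporter mRNA induction via RT-PCR plus capillary electrophoresis fluorescence, analysed as signal increase relative to DMSO. Cells were human HepG2, transiently transfected with GAL4-UAS reporter constructs and chimeric receptor-Gal4 fusions, dosed for 24 h.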
Sequence of human Retinoid X Receptor beta (RXRb), RXRB (gene 6257) (P28702 whole entry, looked up, the tested form may be a part): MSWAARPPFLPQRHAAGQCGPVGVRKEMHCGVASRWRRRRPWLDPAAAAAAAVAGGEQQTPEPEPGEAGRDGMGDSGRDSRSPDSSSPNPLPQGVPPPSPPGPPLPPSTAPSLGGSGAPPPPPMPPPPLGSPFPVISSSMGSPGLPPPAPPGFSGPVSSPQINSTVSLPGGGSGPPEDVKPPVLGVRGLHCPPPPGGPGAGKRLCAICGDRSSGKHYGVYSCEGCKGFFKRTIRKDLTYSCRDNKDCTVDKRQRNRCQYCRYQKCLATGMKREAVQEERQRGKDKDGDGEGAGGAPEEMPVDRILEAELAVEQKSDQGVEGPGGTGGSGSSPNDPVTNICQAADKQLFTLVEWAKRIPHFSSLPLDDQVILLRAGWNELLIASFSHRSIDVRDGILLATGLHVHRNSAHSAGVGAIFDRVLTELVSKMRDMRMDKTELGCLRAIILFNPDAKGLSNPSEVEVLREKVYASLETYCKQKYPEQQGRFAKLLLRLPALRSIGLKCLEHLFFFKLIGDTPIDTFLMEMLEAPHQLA

The nature of assay [20]: BSK_BE3C_SRB: Viability Assessment in the BioMAP Diversity Plus: BE3C Assay (AID 2283028). Particulars: primary human bronchial epithelial cells. The essentials: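 Cytotoxicity read-out: SRB (0.1%) staining of TCA-fixed (10%) human lung bronchial epithelial cells, absorbance 560 nm, 24 h post-dosing. Curves fitted both directions relative to DMSO.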

Sequence of E-selectin (Homo sapiens) (P16581 whole entry, looked up): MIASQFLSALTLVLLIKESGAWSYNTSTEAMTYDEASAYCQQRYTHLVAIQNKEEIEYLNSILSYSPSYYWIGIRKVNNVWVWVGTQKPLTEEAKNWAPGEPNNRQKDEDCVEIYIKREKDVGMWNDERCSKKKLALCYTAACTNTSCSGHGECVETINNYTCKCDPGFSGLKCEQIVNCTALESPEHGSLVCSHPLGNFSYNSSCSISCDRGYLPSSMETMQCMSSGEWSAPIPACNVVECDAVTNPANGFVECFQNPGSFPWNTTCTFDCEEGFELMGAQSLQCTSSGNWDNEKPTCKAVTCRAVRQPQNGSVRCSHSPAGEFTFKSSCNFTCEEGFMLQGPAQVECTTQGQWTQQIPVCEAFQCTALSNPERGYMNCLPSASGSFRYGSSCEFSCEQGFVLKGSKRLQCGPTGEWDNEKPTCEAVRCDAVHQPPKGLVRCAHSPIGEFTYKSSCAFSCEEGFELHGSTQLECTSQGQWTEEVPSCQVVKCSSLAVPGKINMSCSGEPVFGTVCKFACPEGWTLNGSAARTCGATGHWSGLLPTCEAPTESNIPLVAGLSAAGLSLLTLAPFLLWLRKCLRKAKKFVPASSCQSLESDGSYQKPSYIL

Turning to `O=C1OC2(c3ccccc31)c1cc(I)c(O)c(I)c1Oc1c2cc(I)c(O)c1I`, the compound was classed as inactive in assay [1], in assay [7], in assay [8], in assay [9] and in [14]. Moreover, the AC50 in assay [2] is 5.74 µM (active); in assay [3] it was 4.58 µM (active); in assay [4], 6.03 µM (active); in assay [5] it was 4.8 µM (active); in [6], 6.51 µM (active); in assay [10], 12 µM (active). For the same compound, the AC50 in assay [11] is 3.22 µM (active); in assay [12], 22.5 µM (active); in assay [13], 12 µM (active); in assay [15] it was 7.01 µM (active); in assay [16] it was 8.51 µM (active); in assay [17] it was 3.36 µM (active). For the same compound, the AC50 in assay [18] is 4.33 µM (active).
With `COc1ccccc1NC(=O)c1cc2ccccc2cc1O`, in [1], the AC50 was 21.7 µM (active).
Consider `CCCCCC(C)OC(=O)COc1ccc(Cl)c2cccnc12` (stereo not given), for which the result in [19] and in assay [9] was inactive.
In the case of `FC(F)(F)C1(F)C(F)(F)C(F)(F)C(F)(F)C1(F)F`, the compound was classed as inactive in [1] and in [9].
With `COC(=O)CC(C(C)=O)C(=O)OC` (stereo not given), the compound was called inactive in [1] and in [9].
As for `NC(C(F)(F)F)C(F)(F)F`, the compound was classed as inactive in assay [1] and in assay [9].
Take `Oc1ccc(Cc2ccccc2O)cc1`: the compound was called inactive in assay [1], in assay [2], in assay [3], in [4], in assay [5] and in assay [6]. The result in assay [7], in [8], in [9], in assay [10], in assay [11] and in assay [13] was inactive. Further, the result in assay [20], in [15], in assay [16], in assay [17] and in assay [18] was inactive.
Take `OCC(CO)(CBr)CBr`: the result in [1], in assay [2], in [3], in assay [4], in [5] and in [6] was inactive. The outcome in assay [7], in assay [8], in assay [10], in assay [11], in assay [12] and in [13] was inactive. Moreover, the outcome in assay [20], in assay [15], in assay [16], in assay [17] and in [18] was inactive.
`O=C1OC(=O)C(F)(F)C1(F)F`: the call in assay [1] was inactive.
For the compound `CCC(C)c1nccnc1OC` (stereo not given), the compound was classed as inactive in assay [19] and in assay [9].
As to `COC1=CC(=O)C[C@@H](C)[C@]12Oc1c(Cl)c(OC)cc(OC)c1C2=O`, the result in assay [1], in [2], in assay [3], in assay [4], in [5] and in assay [6] was inactive. Further, the outcome in [7], in [8], in assay [10], in assay [11], in assay [13] and in assay [20] was inactive. Besides, the result in [15], in assay [16], in [17] and in assay [18] was inactive.

In general, AC50 refers to the concentration at which the activity in the assay is half-maximal.
